Activity calls are given as the source filed them. The calls were made as follows: active = hit-call score of the fitted dose curve at least 0.9, where 1 is the maximum; inactive = score below 0.9.
How the values were obtained:
[1] = ATG_GLI_CIS: Attagene CIS-FACTORIAL HepG2 Assay for human Zinc Finger Protein GLI1 (AID 2282945); details: HepG2, Attagene cis-factorial reporter mRNA, GLI element; actives raise or lower the signal
Outline: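 Bidirectional curve fits relative to DMSO, using reporter mRNA levels from RT-PCR plus capillary electrophoresis. Cells were HepG2 transiently carrying cis-regulated reporter constructs, harvested 24 h after dosing.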

[2] = target: Bile acid receptor (Homo sapiens) (UniProt Q96RI1); test: ATG_IR1_CIS: Attagene CIS-FACTORIAL HepG2 Assay for human Nuclear Receptor Subfamily 1 Group H Member 4 (NR1H4), IR1 submotif (AID 2282946); details: IR1 reporter transcription, actives raise or lower the signal
Outline: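 HepG2 cells transiently transfected with multiplexed cis-element reporter units read endogenous transcription factor activity. After 24 h compound exposure, reporter mRNA was quantified by RT-PCR, fluorescent labelling, HpaI digestion and capillary electrophoresis; bidirectional fitting versus DMSO baseline.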

[3] = ATG_GRE_CIS: Attagene CIS-FACTORIAL HepG2 Assay for human Glucocorticoid Response Elements (GRE) (AID 2282947); details: HepG2 GRE cis-reporter, Attagene multiplex mRNA; actives raise or lower the signal
Outline: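 Reporter transcripts read by RT-PCR with capillary electrophoresis fluorescence after a 24 h chemical exposure of HepG2 cells transiently transfected with multiple cis-element reporter units. Gain or loss fitted against DMSO.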

[4] = ATG_ISRE_CIS: Attagene CIS-FACTORIAL HepG2 Assay for human Interferon Regulatory Factor 1 (IRF1) binding to an Interferon-Stimulated Response Element (ISRE) (AID 2282948); details: HepG2 ISRE cis-reporter (Attagene), mRNA transcription readout; actives raise or lower the signal
Outline: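 Uses HepG2 liver cells transfected with cis-regulated reporters and measures mRNA 24 h post-dosing through RT-PCR, primer-extension labelling and capillary electrophoresis, with DMSO as negative control.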

[5] = ATG_M_32_CIS: Attagene CIS-FACTORIAL HepG2 Assay for M32 Transcription Factor (Internal Marker) (AID 2282949); details: HepG2 Attagene cis-factorial M32 reporter, mRNA; actives raise or lower the signal;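 also: background control marker of the multiplexed CIS panel rather than a real target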
Outline: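 HepG2 human liver cells transiently transfected with cis-promoter-driven multiple reporter transcription units, dosed 24 h. Reporter mRNA quantified by RT-PCR, FAM-labelled primer extension, HpaI digest and capillary electrophoresis; bidirectional fit versus DMSO baseline.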

[6] = ATG_M_06_CIS: Attagene CIS-FACTORIAL HepG2 Assay for M06 Transcription Factor (Internal Marker) (AID 2282950); details: HepG2 Attagene CIS-FACTORIAL M06 internal marker reporter; actives raise or lower the signal
Outline: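 Fluorescence-labelled RT-PCR products from cis-promoter reporter units, cut with HpaI and resolved by capillary electrophoresis, give the signal. Cells are human HepG2, dosed for 24 h. Serves as background control, fitted relative to DMSO.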

[7] = target: Hypoxia-inducible factor 1-alpha (Homo sapiens) (UniProt Q16665); test: ATG_HIF1a_CIS: Attagene CIS-FACTORIAL HepG2 Assay for human Hypoxia Inducible Factor 1 (HIF1A) (AID 2282951); details: HepG2 Attagene cis-factorial HIF1a reporter transcription; actives raise or lower the signal
Outline: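 Cis-element reporter constructs were transiently transfected into HepG2 cells, which were treated for 24 h; reporter RNA was reverse-transcribed, amplified, labelled and resolved by capillary electrophoresis.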

[8] = target: Heat shock factor protein 1 (Homo sapiens) (UniProt Q00613); test: ATG_HSE_CIS: Attagene CIS-FACTORIAL HepG2 Assay for human Heat Shock Transcription Factor 1 (HSE) (AID 2282953); details: HepG2 HSE cis-reporter, Attagene RNA transcription; actives raise or lower the signal
Outline: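 After a 24 h incubation with test chemical, transfected HepG2 cells were harvested for RNA; reporter transcripts were measured by RT-PCR and capillary electrophoresis. Values reflect gain or loss of signal relative to DMSO.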

[9] = ATG_MRE_CIS: Attagene CIS-FACTORIAL HepG2 Assay for human Metal Responsive Element (MRE) (AID 2282954); details: HepG2 MRE cis-reporter transcription, Attagene multiplex; actives raise or lower the signal
Outline: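 Endogenous MRE-dependent transcription read as reporter mRNA in transiently transfected human HepG2 cells at 24 h. RNA reverse-transcribed, PCR-amplified, labelled and resolved by capillary electrophoresis; gain or loss relative to DMSO.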

[10] = ATG_PBREM_CIS: Attagene CIS-FACTORIAL HepG2 Assay for human Phenobarbital-responsive Enhancer Module (PBREM) (AID 2282955); details: HepG2 PBREM cis-reporter, Attagene multiplexed transcription; actives raise or lower the signal
Outline: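 Multiplexed cis-reporter readout in human hepatoma HepG2 cells; PBREM-regulated transcript quantified after 24 h exposure by fluorescent RT-PCR fragment analysis. Signal changes up or down fitted relative to DMSO.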

[11] = target: Paired box protein Pax-6 (Homo sapiens) (UniProt P26367); test: ATG_Pax6_CIS: Attagene CIS-FACTORIAL HepG2 Assay for human Paired Box 6 (PAX6) (AID 2282956); details: HepG2 CIS-FACTORIAL PAX6 reporter transcription, RNA readout; actives raise or lower the signal
Outline: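 DMSO-referenced bidirectional fits of reporter mRNA fluorescence; HepG2 with transient cis-promoter MRTUs, 24 h post-dose, RT-PCR plus capillary electrophoresis detection.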

[12] = ATG_PXRE_CIS: Attagene CIS-FACTORIAL HepG2 Assay for human Pregnane X Receptor Element (PXRE) (AID 2282957); details: HepG2 Attagene CIS-FACTORIAL PXRE reporter, mRNA; actives raise or lower the signal
Outline: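 After a 24 h chemical incubation, total RNA from transfected HepG2 cells was reverse-transcribed and reporter cDNA amplified, FAM-labeled, HpaI-digested and sized by capillary electrophoresis. DMSO served as baseline for bidirectional curve fitting.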

[13] = ATG_PPRE_CIS: Attagene CIS-FACTORIAL HepG2 Assay for human Peroxisome Proliferator-activated Response Element (PPRE) (AID 2282958); details: HepG2 PPRE cis-element reporter, Attagene transcription factor profiling; actives raise or lower the signal
Outline: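 DMSO served as negative control and baseline for bidirectional curve fitting. Signal came from PPRE-regulated reporter mRNA in HepG2 cells, measured 24 h post-dosing by RT-PCR, 6-FAM primer extension and capillary electrophoresis.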

[14] = ATG_RORE_CIS: Attagene CIS-FACTORIAL HepG2 Assay for human RAR-related Orphan Receptor Element (RORE) (AID 2282959); details: HepG2 Attagene cis-factorial RORE reporter, mRNA; actives raise or lower the signal
Outline: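 Transfect HepG2 with MRTUs; treat 24 h; extract RNA; RT with oligo(dT); PCR with reporter-specific primers; 6-FAM primer extension; HpaI digest 2 h at 37 C; capillary electrophoresis. Fit vs DMSO, bidirectional.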

[15] = ATG_Sox_CIS: Attagene CIS-FACTORIAL HepG2 Assay for human SRY-box transcription factor (SOX) (AID 2282960); details: HepG2 Attagene cis-factorial SOX reporter, mRNA; actives raise or lower the signal
Outline: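 Fluorescence-labelled cDNA fragments from reporter transcripts, sized by CE, give the signal. Cells: HepG2, transiently transfected with cis-regulated reporter units. Exposure 24 h; DMSO negative control; bidirectional curve fitting.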

[16] = target: Transcription factor Sp1 (Homo sapiens) (UniProt P08047); test: ATG_Sp1_CIS: Attagene CIS-FACTORIAL HepG2 Assay for human Specificity Protein 1 (Sp1) (AID 2282961); details: HepG2 Sp1 cis-reporter transcription, actives raise or lower the signal
Outline: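 Chemicals are dosed onto HepG2 cells transfected with multiple cis-promoter reporter constructs, and after 24 h reporter RNA is reverse-transcribed, PCR-amplified and resolved by capillary electrophoresis for fluorescence quantitation; activity is scored up or down against DMSO.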

[17] = ATG_SREBP_CIS: Attagene CIS-FACTORIAL HepG2 Assay for human Sterol Regulatory Element Binding (SREBP) (AID 2282962); details: HepG2 Attagene cis-factorial SREBP reporter, mRNA; actives raise or lower the signal
Outline: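 In this cis-format assay, HepG2 liver cells express reporters controlled by promoter elements responsive to native transcription factors. Exposure lasts 24 h; reporter mRNA fluorescence from capillary electrophoresis gives the signal, fitted bidirectionally against DMSO.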

[18] = target: Signal transducer and activator of transcription 3 (Homo sapiens) (UniProt P40763); test: ATG_STAT3_CIS: Attagene CIS-FACTORIAL HepG2 Assay for human Signal Transducer and Activator of Transcription 3 (STAT3) (AID 2282963); details: HepG2, Attagene cis-factorial STAT3 reporter transcription; actives raise or lower the signal
Outline: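 Readout is reporter transcript quantified by RT-PCR and capillary electrophoresis, with 6-FAM primer extension and HpaI digestion. Total RNA is taken 24 h after dosing transiently transfected HepG2 carrying cis-regulated reporter units. Bidirectional fit against DMSO.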

[19] = ATG_TA_CIS: Attagene CIS-FACTORIAL HepG2 Assay for human TA Basal Promoter (AID 2282964); details: HepG2 Attagene CIS-factorial TA basal promoter reporter; actives raise or lower the signal
Outline: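 Multiplexed mRNA reporter assay, HepG2, 24 h. Reporter cDNA amplified, 6-FAM primer-extended, HpaI-cut, CE-sized; DMSO = negative control and baseline.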

[20] = target: Hepatocyte nuclear factor 6 (Homo sapiens) (UniProt Q9UBC0); test: ATG_HNF6_CIS: Attagene CIS-FACTORIAL HepG2 Assay for human Hepatocyte Nuclear Factor 6 (HNF6) (AID 2282952); details: HepG2 Attagene cis-factorial HNF6 reporter transcription; actives raise or lower the signal
Outline: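 First, HepG2 cells were transfected with the multiplexed cis reporter library and dosed with chemical for 24 h. Next, RNA was reverse-transcribed, PCR-amplified and fluorescently labelled. Finally, HpaI-digested fragments were read by capillary electrophoresis.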

Measured: AC50

Signal transducer and activator of transcription 3 (Homo sapiens), sequence (P40763 whole entry, looked up): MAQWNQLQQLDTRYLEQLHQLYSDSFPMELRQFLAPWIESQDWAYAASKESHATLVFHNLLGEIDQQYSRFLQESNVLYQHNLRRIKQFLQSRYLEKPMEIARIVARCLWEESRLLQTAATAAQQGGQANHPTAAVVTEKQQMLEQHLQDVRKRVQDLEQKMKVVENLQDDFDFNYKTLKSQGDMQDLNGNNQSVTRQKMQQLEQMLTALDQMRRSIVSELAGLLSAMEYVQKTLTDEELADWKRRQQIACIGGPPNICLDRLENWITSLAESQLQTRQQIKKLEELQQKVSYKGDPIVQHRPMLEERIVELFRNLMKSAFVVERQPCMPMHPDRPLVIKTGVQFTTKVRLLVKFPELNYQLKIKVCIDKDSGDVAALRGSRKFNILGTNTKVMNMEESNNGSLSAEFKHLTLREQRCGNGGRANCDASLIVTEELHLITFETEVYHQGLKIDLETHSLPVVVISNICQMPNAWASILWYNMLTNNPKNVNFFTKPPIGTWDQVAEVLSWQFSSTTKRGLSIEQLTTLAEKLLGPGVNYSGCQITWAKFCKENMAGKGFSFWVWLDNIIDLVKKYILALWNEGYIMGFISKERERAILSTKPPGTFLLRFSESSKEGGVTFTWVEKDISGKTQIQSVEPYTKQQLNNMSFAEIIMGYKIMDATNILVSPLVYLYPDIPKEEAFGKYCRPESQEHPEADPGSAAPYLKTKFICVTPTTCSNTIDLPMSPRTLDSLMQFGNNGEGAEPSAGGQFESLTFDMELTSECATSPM
Heat shock factor protein 1 (Homo sapiens), sequence (Q00613 whole entry, looked up): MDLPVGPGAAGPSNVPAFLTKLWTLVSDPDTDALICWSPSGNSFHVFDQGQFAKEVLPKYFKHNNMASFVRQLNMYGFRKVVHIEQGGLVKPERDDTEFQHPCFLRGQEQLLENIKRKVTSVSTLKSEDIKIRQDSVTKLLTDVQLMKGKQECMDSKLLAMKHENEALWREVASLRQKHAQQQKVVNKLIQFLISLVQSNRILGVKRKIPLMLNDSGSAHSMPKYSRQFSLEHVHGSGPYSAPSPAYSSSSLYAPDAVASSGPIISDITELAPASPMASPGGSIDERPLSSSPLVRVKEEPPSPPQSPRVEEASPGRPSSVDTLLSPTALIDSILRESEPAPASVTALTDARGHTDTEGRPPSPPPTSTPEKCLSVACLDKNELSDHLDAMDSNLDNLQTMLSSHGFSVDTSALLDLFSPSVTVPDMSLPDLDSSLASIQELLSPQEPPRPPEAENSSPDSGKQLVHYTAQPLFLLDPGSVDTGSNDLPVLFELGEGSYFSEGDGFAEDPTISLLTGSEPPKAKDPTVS
Bile acid receptor (Homo sapiens), sequence (Q96RI1 whole entry, looked up): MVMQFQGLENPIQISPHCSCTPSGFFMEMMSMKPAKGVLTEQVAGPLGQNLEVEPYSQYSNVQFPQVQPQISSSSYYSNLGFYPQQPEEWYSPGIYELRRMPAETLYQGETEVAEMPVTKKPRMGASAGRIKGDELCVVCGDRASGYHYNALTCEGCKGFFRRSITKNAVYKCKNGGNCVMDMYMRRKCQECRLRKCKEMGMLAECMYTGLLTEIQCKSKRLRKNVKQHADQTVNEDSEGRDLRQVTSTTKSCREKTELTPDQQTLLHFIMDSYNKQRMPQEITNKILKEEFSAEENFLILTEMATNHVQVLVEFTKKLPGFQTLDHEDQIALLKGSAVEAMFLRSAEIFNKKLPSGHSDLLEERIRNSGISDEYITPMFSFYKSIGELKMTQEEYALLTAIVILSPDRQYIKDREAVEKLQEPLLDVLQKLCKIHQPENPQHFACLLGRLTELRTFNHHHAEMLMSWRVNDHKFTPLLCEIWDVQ
Hypoxia-inducible factor 1-alpha (Homo sapiens), sequence (Q16665 whole entry, looked up): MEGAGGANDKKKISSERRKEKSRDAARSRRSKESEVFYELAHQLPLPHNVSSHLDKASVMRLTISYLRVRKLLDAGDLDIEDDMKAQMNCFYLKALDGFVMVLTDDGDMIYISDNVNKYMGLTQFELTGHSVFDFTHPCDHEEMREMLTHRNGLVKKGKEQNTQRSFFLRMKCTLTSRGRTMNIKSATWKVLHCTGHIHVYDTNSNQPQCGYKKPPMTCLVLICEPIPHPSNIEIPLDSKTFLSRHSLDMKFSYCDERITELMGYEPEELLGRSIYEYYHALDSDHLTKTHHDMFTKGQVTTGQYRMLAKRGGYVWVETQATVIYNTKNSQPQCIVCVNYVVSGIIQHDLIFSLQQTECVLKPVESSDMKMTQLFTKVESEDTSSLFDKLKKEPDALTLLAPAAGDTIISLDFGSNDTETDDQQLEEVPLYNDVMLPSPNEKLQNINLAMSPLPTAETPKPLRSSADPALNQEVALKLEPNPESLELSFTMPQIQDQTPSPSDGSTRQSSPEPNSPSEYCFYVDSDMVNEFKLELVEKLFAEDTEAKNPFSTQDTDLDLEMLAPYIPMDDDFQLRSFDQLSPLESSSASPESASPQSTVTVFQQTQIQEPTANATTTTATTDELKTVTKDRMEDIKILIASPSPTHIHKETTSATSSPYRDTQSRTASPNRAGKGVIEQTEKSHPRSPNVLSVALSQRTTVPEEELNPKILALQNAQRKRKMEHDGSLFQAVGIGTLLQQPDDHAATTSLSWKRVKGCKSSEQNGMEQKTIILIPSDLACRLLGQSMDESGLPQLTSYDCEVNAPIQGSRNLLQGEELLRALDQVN
Transcription factor Sp1 (Homo sapiens), sequence (P08047 whole entry, looked up): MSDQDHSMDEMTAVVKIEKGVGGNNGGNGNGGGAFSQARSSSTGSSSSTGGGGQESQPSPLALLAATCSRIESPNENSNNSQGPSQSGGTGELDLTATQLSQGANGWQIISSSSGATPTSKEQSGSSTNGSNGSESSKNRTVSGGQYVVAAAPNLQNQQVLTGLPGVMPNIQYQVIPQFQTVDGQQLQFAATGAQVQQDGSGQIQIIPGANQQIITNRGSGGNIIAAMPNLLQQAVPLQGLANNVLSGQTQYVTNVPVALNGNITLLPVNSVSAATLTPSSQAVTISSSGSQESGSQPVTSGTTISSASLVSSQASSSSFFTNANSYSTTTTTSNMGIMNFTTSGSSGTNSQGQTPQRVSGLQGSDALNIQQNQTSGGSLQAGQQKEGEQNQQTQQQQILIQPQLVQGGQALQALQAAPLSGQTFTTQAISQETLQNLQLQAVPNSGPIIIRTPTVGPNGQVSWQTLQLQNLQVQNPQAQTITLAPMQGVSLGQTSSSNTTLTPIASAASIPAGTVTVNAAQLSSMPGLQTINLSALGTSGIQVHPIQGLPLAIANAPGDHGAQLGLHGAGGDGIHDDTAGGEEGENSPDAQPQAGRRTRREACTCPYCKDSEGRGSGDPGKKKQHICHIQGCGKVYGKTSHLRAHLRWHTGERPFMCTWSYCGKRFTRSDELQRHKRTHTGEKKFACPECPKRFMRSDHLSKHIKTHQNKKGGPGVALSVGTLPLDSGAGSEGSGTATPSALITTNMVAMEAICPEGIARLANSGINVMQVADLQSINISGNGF
Hepatocyte nuclear factor 6 (Homo sapiens), sequence (Q9UBC0 whole entry, looked up, the tested form may be a part): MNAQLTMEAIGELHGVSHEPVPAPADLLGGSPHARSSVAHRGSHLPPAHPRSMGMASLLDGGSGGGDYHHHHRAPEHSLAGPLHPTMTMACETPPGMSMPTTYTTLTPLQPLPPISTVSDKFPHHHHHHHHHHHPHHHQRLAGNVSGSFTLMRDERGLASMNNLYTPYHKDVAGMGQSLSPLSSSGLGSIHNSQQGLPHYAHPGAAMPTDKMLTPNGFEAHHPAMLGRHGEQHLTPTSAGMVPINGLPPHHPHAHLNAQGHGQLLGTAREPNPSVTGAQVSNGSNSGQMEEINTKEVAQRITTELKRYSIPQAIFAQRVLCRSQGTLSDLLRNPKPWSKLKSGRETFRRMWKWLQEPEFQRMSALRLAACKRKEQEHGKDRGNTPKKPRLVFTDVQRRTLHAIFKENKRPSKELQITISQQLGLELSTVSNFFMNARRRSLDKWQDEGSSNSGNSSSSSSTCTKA
Paired box protein Pax-6 (Homo sapiens), sequence (P26367 whole entry, looked up): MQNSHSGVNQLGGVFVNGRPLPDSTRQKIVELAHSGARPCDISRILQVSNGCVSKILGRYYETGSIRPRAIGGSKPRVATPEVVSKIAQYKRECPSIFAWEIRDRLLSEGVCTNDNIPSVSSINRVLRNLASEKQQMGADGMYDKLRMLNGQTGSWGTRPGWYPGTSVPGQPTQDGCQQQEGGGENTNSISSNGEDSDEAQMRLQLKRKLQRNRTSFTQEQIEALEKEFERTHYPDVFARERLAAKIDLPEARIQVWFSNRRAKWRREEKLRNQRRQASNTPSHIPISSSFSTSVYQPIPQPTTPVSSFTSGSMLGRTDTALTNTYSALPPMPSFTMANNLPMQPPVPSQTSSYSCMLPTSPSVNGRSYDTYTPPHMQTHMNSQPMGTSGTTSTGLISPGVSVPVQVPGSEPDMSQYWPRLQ

CCC(Cc1c(I)cc(I)c(N)c1I)C(=O)O (centres undefined)
active: [4] 88.5 µM | [12] 151 µM | [13] 39.7 µM | [15] 137 µM | [16] 88.5 µM | [17] 24.1 µM
not listed: [20]
inactive: all other assays above

CC(C)(C)C(=O)C1C(=O)c2ccccc2C1=O
active: [7] 158 µM | [12] 13.9 µM | [13] 59.7 µM
not listed: [8] | [10]
inactive: all other assays above

COCCC(=O)OC
not listed: [12] | [20]
inactive: all other assays above

NC(=O)C(F)(F)C(F)(F)C(F)(F)F
not listed: [10] | [14] | [20]
inactive: all other assays above

O=C(Cl)C(F)(F)C(F)(F)C(F)(F)C(F)(F)C(F)(F)C(F)(F)C(F)(F)F
active: [13] 69.5 µM
not listed: [10] | [12] | [20]
inactive: all other assays above

O=S(=O)(O)CCC(F)(F)C(F)(F)C(F)(F)C(F)(F)C(F)(F)C(F)(F)C(F)(F)C(F)(F)F
active: [2] 39.9 µM
not listed: [12] | [20]
inactive: all other assays above

c1ccc(C[P+](c2ccccc2)(c2ccccc2)c2ccccc2)cc1
active: [4] 31.3 µM | [9] 59.4 µM
not listed: [8] | [12] | [14] | [20]
inactive: all other assays above

Cc1ccc2c(c1)OCC(=O)CO2
not listed: [8] | [12] | [20]
inactive: all other assays above

Nc1c(Br)cc([N+](=O)[O-])cc1Br
not listed: [10] | [12] | [20]
inactive: all other assays above

O=C1c2ccccc2C(=O)c2c(Cl)cccc21
not listed: [12] | [14] | [20]
inactive: all other assays above

CCN(CC)c1ccc2c(c1)Oc1cc(N(CC)CC)ccc1C21OC(=O)c2ccccc21
active: [4] 55.3 µM | [12] 1.04 µM | [17] 17.6 µM
not listed: [10] | [14] | [20]
inactive: all other assays above

CCC(C)CO (centres undefined)
not listed: [14] | [20]
inactive: all other assays above

CC(C)(C)c1cc(Cc2cc(C(C)(C)C)c(O)c(C(C)(C)C)c2)cc(C(C)(C)C)c1O
active: [12] 0.513 µM
not listed: [1] | [8]
inactive: all other assays above

O=C1C=CC(=O)N1c1ccc(Cc2ccc(N3C(=O)C=CC3=O)cc2)cc1
active: [7] 46.9 µM | [20] 50.7 µM | [11] 33.4 µM | [12] 26.7 µM | [13] 57.2 µM | [16] 48.4 µM
not listed: [1] | [8] | [14]
inactive: all other assays above

CC1=CC2C3C=CC(C3)C2C1C (centres undefined)
active: [9] 65.8 µM | [12] 1.59 µM
not listed: [1] | [10]
inactive: all other assays above

CCCCOC(=O)C(C)O (centres undefined)
not listed: [1] | [10] | [20]
inactive: all other assays above

From PubChem BioAssay (EPA / NIEHS)
